# Data as given in publication PMC5540273 (PLoS ONE, 2017).
# Legend:
# Conditions in all cases: concentration: 1 μM, replicates: in singlicate; n = 1
# CSNK1G1 = tested on: CSNK1G1
# CSNK1G2 = tested on: CSNK1G2
# CSNK1G3 = tested on: CSNK1G3
# CSNK2A1 = tested on: CSNK2A1
# CSNK2A2 = tested on: CSNK2A2
# CTK = tested on: T1, CTK
# T1 construct: gene MATK
# DAPK1 = tested on: DAPK1
# DAPK2 = tested on: DAPK2
# DAPK3 = tested on: DAPK3
# DCAMKL1 = tested on: T2, DCAMKL1
# T2 construct: gene DCLK1
# DCAMKL2 = tested on: T3, DCAMKL2
# T3 construct: gene DCLK2
# DCAMKL3 = tested on: T4, DCAMKL3
# T4 construct: gene DCLK3
# DDR1 = tested on: DDR1
# DDR2 = tested on: DDR2
# DLK = tested on: T5, DLK
# T5 construct: gene MAP3K12
# DMPK2 = tested on: T6, DMPK2
# T6 construct: gene CDC42BPG
# DMPK = tested on: DMPK
# DRAK1 = tested on: T7, DRAK1
# T7 construct: gene STK17A
# DRAK2 = tested on: T8, DRAK2
# T8 construct: gene STK17B
# DYRK1A = tested on: DYRK1A
# 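Also: KINOMEscan kinase panel screen.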
SMILES,%Inh (CSNK1G1),%Inh (CSNK1G2),%Inh (CSNK1G3),%Inh (CSNK2A1),%Inh (CSNK2A2),%Inh (CTK),%Inh (DAPK1),%Inh (DAPK2),%Inh (DAPK3),%Inh (DCAMKL1),%Inh (DCAMKL2),%Inh (DCAMKL3),%Inh (DDR1),%Inh (DDR2),%Inh (DLK),%Inh (DMPK2),%Inh (DMPK),%Inh (DRAK1),%Inh (DRAK2),%Inh (DYRK1A)
CSc1cccc2c(-c3ccncn3)c(-c3ccc(F)cc3)nn12 [GW514786],3%,10%,21%,0%,13%,0%,0%,0%,0%,5%,20%,0%,78%,63%,24%,59%,13%,0%,0%,18%
COc1ccc(CNC(=O)NC2CCN(c3ccnc(Nc4ccc(F)cc4)n3)CC2)cc1 [GSK1379788],0%,0%,19%,0%,0%,0%,0%,0%,0%,0%,0%,5%,0%,32%,34%,0%,0%,0%,0%,0%
Cc1cccc(NC(=O)Nc2ccc(Oc3ncnc4ccn(C)c34)cc2)c1,0%,10%,5%,0%,0%,0%,0%,0%,0%,45%,0%,0%,99.3%,98.7%,0%,0%,0%,0%,0%,0%
c1ccc(-c2cnc3nccnn23)cc1 [AH20685],0%,5%,0%,0%,0%,0%,0%,0%,0%,0%,27%,0%,0%,24%,20%,0%,0%,0%,0%,42%
CCn1c(-c2nonc2N)nc2c(C#CC(C)(C)O)nc(OC[C@H](N)c3ccccc3)cc21 [GSK943949],0%,0%,17%,0%,30%,11%,0%,3%,18%,12%,0%,19%,4%,12%,0%,0%,0%,13%,19%,4%
CC(=O)N1CCN(c2ccc(Nc3nccc(-c4sc(C(C)C)nc4-c4cccc(NS(=O)(=O)c5cccc(Cl)c5)c4)n3)cn2)CC1 [GSK1660437],0%,0%,10%,13%,0%,27%,14%,0%,6%,9%,19%,52%,98.2%,40%,23%,0%,0%,0%,0%,0%
Cc1ccc(C(=O)N2CC[C@@H](O)C2)cc1-n1c(C)cc(OCc2ccc(F)cc2F)c(Br)c1=O,0%,0%,0%,0%,0%,0%,3%,0%,7%,40%,0%,0%,99%,94.6%,0%,0%,0%,0%,0%,0%
COc1cc(Nc2nccc(N3CCC(NC(=O)Nc4cccc(C(C)=O)c4)C3)n2)cc(OC)c1OC (centres unmarked) [GSK1379753],12%,0%,21%,13%,16%,0%,5%,0%,13%,20%,0%,0%,6%,8%,42%,25%,0%,0%,10%,14%
O=C(Nc1cccc(-c2nn3ccccc3c2-c2ccnc(Nc3cccc(C(F)(F)F)c3)n2)c1)c1c(F)cccc1F [GSK292658],0%,0%,8%,7%,2%,14%,0%,0%,0%,49%,0%,0%,99.3%,50%,2%,49%,0%,0%,0%,9%
COC(=O)Nc1nc2cc(Oc3ccc(NC(=O)Nc4cc(C(F)(F)F)ccc4F)cn3)ccc2[nH]1.Cl.Cl [GW681170],10%,6%,18%,0%,72%,0%,51%,0%,9%,11%,15%,3%,100%,97.1%,35%,0%,0%,16%,0%,0%
